Assay [1] is described as follows: Nuclear factor erythroid 2-related factor 2/antioxidant responsive element (Nrf2/ARE) small molecule agonists: qHTS cell viability counter screen in human keratinocytes (AID 1919968; active = well fitted curve in the direction sought with a large enough effect in the repeat runs; an effect the other way counts as inactive or inconclusive; note: nearly all actives have a fitted effect of over 55% in size). The method in brief: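 Fluorescence read-out from CellTiter-Fluor after 1 h at 37 C. Wells held HaCaT-derived ARE-luciferase reporter cells (1,500/well) treated 23 h with DMSO-dissolved compounds. Run in the same wells as the luciferase agonist read.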
For orientation: Quantitative high-throughput screening tests each substance at several concentrations.

Assay [2] can be described thus: Nuclear factor erythroid 2-related factor 2/antioxidant responsive element (Nrf2/ARE) small molecule agonists: luciferase reporter gene qHTS assay in human keratinocytes (AID 1919969). Note: nearly all actives have a fitted effect of over 35% in size. Note: potency is the fitted concentration of half-maximal effect.
Assay [3] has as its target Gonadotropin-releasing hormone receptor (Homo sapiens) (UniProt P30968). Briefly: Human gonadotropin-releasing hormone receptor (GnRHR) small molecule agonists, calcium flux assay in GnRHR-HEK293 cells (AID 1920063). Note: nearly all actives have a fitted effect of over 35% in size. A digest of the protocol: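 Calcium-dye fluorescence, Ex/Em=480/540, recorded every 1 sec over 3 min after compound addition to GnRHR-HEK293 cells. Cells had been seeded 18 hours earlier and dye-loaded for 1 hour at 37 C. Fifteen concentrations, triplicates.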

Assay [4] concerns the target KiSS-1 receptor (Homo sapiens) (UniProt Q969F8). Nature of the assay: Human kisspeptin (KISS1R) small molecule agonists, calcium flux assay in KISS1R-HEK293 cells (AID 1920064; active = well fitted curve in the direction sought with a large enough effect in the repeat runs; an effect the other way counts as inactive or inconclusive). The method in brief:
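Calcium flux read-out: kinetic fluorescence at Ex/Em=480/540, 1 s intervals over 3 min, after pin-tool compound addition to dye-loaded KISS1R-HEK293 cells. Fifteen concentrations, triplicates.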
For orientation: A change in cytosolic calcium serves as a functional read-out for many receptors and channels.

The nature of assay [5]: G protein-coupled receptor (GPCR) small molecule agonists, calcium flux assay: HEK293 wild type cell line counter screen (AID 1920065). The method in brief:
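Agonist mode; 18 h seeding at 37 C, 1 h dye load at 37 C; compounds pinned from DMSO, ATP as positive control; kinetic fluorescence 480/540 nm, 3 min, 1 s reads; 15 concentrations, triplicate.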

A short description of assay [6]: p53 small molecule agonists, cell-based qHTS assay with human liver microsomes (AID 1963577).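 Note: p53 response element beta-lactamase reporter cells with liver microsomes plus NADPH.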 The method in brief:
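In this qHTS, p53 response-element beta-lactamase cells receive test compound together with a microsome/NADPH activating system (0.5 mg/mL final each) and are incubated 16 h at 37 C before LiveBLAzer fluorescence detection.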

The nature of assay [7]: p53 small molecule agonists, cell-based qHTS assay with rat liver microsomes (AID 1963578). The method in brief:
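Agonist mode in p53RE-bla reporter cells, with compounds co-incubated 16 h at 37 C alongside 0.5 mg/mL rat liver microsomes and 0.5 mg/mL NADPH (final), followed by a 2 h LiveBLAzer detection step.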

Assay [8] can be described thus: p53 small molecule agonists, cell-based qHTS assay with human liver microsomes: qHTS cell viability counter screen (AID 1963579). Note: nearly all actives have a fitted effect of over 45% in size. A digest of the protocol:
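Metabolically activated exposure: compounds, human liver microsomes and NADPH (0.5 mg/mL final apiece) were added to p53RE-bla cells seeded 5 h earlier, left 16 h at 37 C, and then assessed for viability by CellTiter-Glo luminescence.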

Assay [9] can be described thus: p53 small molecule agonists, cell-based qHTS assay with rat liver microsomes: qHTS cell viability counter screen (AID 1963580). Note: nearly all actives have a fitted effect of over 45% in size. The method in brief:
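Rat liver microsome (0.5 mg/mL final) and NADPH (0.5 mg/mL final) co-incubation with compounds for 16 h at 37 C on HCT-116 p53RE-bla cells; cytotoxicity taken from intracellular ATP luminescence.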

Assay [10] is described as follows: p53 small molecule agonists, cell-based qHTS assay: qHTS cell viability counter screen (AID 1963581). Note: nearly all actives have a fitted effect of over 45% in size. The method in brief: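 Cytotoxicity read-out: ATP-based luminescence (CellTiter-Glo, 30 min RT) measured in the same wells as the p53 reporter assay, HCT-116 p53RE-bla cells, 16 h compound exposure at 37 C.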
Assay [11] can be described thus: p53 small molecule agonists, cell-based qHTS assay (AID 1963582; active = well fitted activation curve with a large enough effect in the signal ratio in the repeat runs, not every such curve was filed as active; the % refers to the signal ratio). The method in brief: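 Fluorescence intensity read-out of a beta-lactamase reporter under a p53 response element. Cells were exposed to DMSO-dissolved compounds for 16 h at 37 C, then developed with FRET substrate for 2 h at RT.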
Assay [12] concerns the target 5-hydroxytryptamine receptor 2A (Homo sapiens) (UniProt P28223). Briefly: 5-hydroxytryptamine receptor 2A (HTR2A) small molecule antagonists, cell-based qHTS assay (AID 1963586). Note: nearly all actives have a fitted effect of over 45% in size. A digest of the protocol: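 CHO cells stably expressing human HTR2A were plated for 18 h at 37 C, then loaded with calcium dye for 1 h. Compounds were preincubated 5 min at room temperature before DOI (4 nM solution) was added. Kinetic fluorescence was read for 3 min.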

Assay [13] has the same target. Nature of the assay: 5-hydroxytryptamine receptor 2A (HTR2A) small molecule agonists, cell-based qHTS assay (AID 1963587). Note: nearly all actives have a fitted effect of over 30% in size. A digest of the protocol:
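Kinetic calcium-flux fluorescence (2 min, 1 sec intervals) after compound addition in agonist mode. HTR2A-CHO cells were cultured 18 h, then dye-loaded 1 h at 37 C.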

Assay [14] has as its target Muscarinic acetylcholine receptor M1 (Homo sapiens) (UniProt P11229). Nature of the assay: Cholinergic receptor muscarinic 1 (CHRM1) small molecule antagonists, cell-based qHTS assay (AID 1963588). Note: nearly all actives have a fitted effect of over 40% in size. A digest of the protocol: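 Compounds were tested at 15 concentrations in three independent runs. Dye-loaded CHRM1-CHO cells were exposed 5 min at room temperature before stimulation by acetylcholine added at 50nM. Intracellular calcium was read kinetically on FDSS for 3 min.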

The target is the same in assay [15]. Nature of the assay: Cholinergic receptor muscarinic 1 (CHRM1) small molecule agonists, cell-based qHTS assay (AID 1963589). Note: nearly all actives have a fitted effect of over 35% in size. A digest of the protocol: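 Calcium flux read-out: kinetic fluorescence at 1 sec intervals after pin-tool compound addition to dye-loaded CHRM1-CHO cells (human M1). Agonist mode; 15 concentrations tested in triplicate independent runs.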

A short description of assay [16]: cAMP Responsive Elements (CRE) small molecule agonists, cell-based qHTS assay (AID 1963590). The method in brief:
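Beta-lactamase reporter readout: LiveBLAzer B/G FRET substrate, 2 h at room temperature, added after 3 h compound treatment of CRE-bla HEK 293T cells at 37 C/5% CO2.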

The nature of assay [17]: cAMP Responsive Elements (CRE) small molecule antagonists, cell-based qHTS assay (AID 1963591; active = well fitted inhibition curve with a large enough effect in the signal ratio in the repeat runs, not every such curve was filed as active; the % refers to the signal ratio). The method in brief: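 HEK293T CRE-bla; 18 h preincubation; compound pin-transfer; NKH477 0.25 uM final, 3 h, 37 C; LiveBLAzer FRET substrate 2 h RT.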
The target of assay [18] is Beta-2 adrenergic receptor (Homo sapiens) (UniProt P07550). Briefly: Adrenergic beta2 receptor (ADRB2) small molecule antagonists, cell-based qHTS assay (AID 1963592). Note: series mostly up to about 92 µM; nearly all actives have a fitted effect of over 50% in size. The method in brief: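 Assay format: CHO-ADRB2 cells, 18-20hr seeding at 37C/5% CO2, then compound plus 1nM isoproterenol agonist mix for 0.5hr RT. Homogeneous time-resolved fluorescence cAMP detection after 1hr, expressed as 665/615 nm ratio.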

Assay [19] concerns the target D(2) dopamine receptor (Homo sapiens) (UniProt P14416). Briefly: Dopamine D2 receptor (DRD2) small molecule agonists, cell-based qHTS assay (AID 1963594). Note: nearly all actives have a fitted effect of over 35% in size. A digest of the protocol:
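cAMP accumulation in DRD2-HEK293 cells measured by HTRF after 1 h detection; compounds added 10 min before NKH477 (200nM […]) forskolin-analogue stimulation, 30 min at room temperature, with Ro20-1724 present at 0.1 mM final.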

Assay [20] has the same target. Briefly: Dopamine D2 receptor (DRD2) small molecule antagonists, cell-based qHTS assay (AID 1963595; active = well fitted inhibition curve with a large enough effect in the signal ratio in the repeat runs, with a control signal flat; the % refers to the signal ratio). A digest of the protocol:
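Readout: HTRF cAMP, cAMP-d2 competing with cellular cAMP for anti-cAMP cryptate, read after 1 h. Cells: DRD2-HEK293. Conditions: 0.1 mM Ro20-1724, 12 nM quinpirole, 200 nM NKH477, 30 min RT.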

Records with an inconclusive call do not appear. Activity calls are given as the source filed them. Unless noted, calls come from the whole dose curve.

Sequence of D(2) dopamine receptor (Homo sapiens) (P14416 whole entry, looked up): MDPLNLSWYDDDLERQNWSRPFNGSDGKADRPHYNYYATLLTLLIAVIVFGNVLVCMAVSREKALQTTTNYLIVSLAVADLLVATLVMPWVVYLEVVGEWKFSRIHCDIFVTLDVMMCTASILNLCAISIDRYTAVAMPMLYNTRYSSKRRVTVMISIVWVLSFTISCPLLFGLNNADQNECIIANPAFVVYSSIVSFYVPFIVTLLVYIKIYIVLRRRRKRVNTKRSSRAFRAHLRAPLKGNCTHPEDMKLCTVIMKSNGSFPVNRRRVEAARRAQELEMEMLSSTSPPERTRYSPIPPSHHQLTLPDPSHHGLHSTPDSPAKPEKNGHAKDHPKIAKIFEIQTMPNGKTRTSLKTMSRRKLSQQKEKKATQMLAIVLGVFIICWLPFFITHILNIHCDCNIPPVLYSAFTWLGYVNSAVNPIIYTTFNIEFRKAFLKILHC
Sequence of Muscarinic acetylcholine receptor M1 (Homo sapiens) (P11229 whole entry, looked up): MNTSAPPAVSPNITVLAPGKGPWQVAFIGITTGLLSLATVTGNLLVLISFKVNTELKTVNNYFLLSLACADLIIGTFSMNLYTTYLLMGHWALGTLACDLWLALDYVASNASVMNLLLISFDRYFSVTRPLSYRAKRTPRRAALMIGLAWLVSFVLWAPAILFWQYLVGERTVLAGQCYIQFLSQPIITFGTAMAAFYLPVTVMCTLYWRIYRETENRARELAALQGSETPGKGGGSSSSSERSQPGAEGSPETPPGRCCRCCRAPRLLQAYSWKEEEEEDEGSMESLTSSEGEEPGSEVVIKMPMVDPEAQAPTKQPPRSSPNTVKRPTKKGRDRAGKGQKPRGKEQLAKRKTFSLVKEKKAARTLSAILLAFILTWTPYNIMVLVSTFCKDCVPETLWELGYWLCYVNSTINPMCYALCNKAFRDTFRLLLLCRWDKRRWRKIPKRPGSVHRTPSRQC
Sequence of KiSS-1 receptor (Homo sapiens) (Q969F8 whole entry, looked up): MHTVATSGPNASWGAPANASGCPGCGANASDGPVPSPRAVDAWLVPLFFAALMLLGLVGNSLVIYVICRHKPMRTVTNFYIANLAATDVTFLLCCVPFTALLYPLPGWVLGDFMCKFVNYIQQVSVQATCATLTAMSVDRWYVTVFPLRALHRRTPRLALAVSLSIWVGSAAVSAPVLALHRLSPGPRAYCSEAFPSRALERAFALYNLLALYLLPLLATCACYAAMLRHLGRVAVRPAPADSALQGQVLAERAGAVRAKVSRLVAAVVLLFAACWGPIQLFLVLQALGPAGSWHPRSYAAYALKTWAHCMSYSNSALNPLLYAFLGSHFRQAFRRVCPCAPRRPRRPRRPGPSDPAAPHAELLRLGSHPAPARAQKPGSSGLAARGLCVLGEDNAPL
Sequence of Gonadotropin-releasing hormone receptor (Homo sapiens) (P30968 whole entry, looked up): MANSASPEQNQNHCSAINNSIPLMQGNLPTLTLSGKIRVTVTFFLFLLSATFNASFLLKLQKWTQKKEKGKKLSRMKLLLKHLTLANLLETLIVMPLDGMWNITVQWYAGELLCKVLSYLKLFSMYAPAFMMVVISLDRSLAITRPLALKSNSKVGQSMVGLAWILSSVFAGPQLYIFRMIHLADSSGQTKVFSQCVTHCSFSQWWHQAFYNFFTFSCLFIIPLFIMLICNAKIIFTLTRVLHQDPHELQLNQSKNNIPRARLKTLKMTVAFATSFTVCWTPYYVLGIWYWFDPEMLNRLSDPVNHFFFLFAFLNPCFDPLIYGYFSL
Sequence of Beta-2 adrenergic receptor (Homo sapiens) (P07550 whole entry, looked up): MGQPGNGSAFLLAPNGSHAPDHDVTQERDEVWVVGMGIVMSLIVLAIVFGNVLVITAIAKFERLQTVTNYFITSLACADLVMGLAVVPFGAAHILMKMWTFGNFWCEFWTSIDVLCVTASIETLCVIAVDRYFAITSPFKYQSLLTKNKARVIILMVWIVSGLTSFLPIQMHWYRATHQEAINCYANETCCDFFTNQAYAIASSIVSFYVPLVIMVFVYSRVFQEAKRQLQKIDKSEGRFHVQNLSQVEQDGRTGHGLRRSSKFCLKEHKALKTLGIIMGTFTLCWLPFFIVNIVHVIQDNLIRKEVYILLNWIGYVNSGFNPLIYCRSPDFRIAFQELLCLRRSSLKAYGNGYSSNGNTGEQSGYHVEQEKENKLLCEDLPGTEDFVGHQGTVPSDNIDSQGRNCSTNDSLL
Sequence of 5-hydroxytryptamine receptor 2A (Homo sapiens) (P28223 whole entry, looked up): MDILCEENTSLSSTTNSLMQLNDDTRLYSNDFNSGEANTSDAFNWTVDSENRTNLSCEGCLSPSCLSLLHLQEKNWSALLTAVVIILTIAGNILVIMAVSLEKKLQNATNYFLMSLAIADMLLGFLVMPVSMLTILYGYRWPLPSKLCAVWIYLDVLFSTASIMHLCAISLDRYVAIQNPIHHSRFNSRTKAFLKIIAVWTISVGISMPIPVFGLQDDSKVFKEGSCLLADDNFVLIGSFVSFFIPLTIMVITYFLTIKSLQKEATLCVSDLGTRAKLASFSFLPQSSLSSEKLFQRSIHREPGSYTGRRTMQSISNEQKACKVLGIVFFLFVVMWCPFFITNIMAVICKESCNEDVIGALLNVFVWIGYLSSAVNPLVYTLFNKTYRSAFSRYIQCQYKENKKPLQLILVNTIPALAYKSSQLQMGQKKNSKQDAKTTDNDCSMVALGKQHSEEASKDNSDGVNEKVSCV

Take `O=[N+]([O-])c1ccccc1-c1ccccc1`: the Potency entry in [1], in [2], in assay [3], in [4], in assay [5] and in [6] was “inactive” throughout. Also, the Potency entry in [7], in assay [8], in assay [9], in [10], in assay [11] and in [12] was “inactive” each time. For the same molecule, the Potency entry in assay [13], in assay [14], in assay [15], in assay [16], in assay [17] and in assay [18] was “inactive” each time. The Potency entry in [19] and in assay [20] was “inactive” in each case.

Take `NCCOS(=O)(=O)O`: the Potency result in [1], in assay [2], in assay [3], in assay [4], in assay [5] and in assay [6] was “inactive” each time. Also, the Potency entry in assay [7], in [8], in [9], in assay [10], in assay [11] and in [12] was “inactive” throughout. Also, the Potency result in [13], in assay [14], in assay [15], in [16], in assay [17] and in assay [18] was “inactive” each time. Moreover, the Potency result in assay [19] and in [20] was “inactive” in each case.

`C=CCc1ccccc1O`: the Potency entry in [1], in assay [2], in assay [3], in assay [4], in assay [5] and in assay [6] was “inactive” each time. The Potency entry in assay [7], in assay [8], in assay [9], in [10], in assay [11] and in assay [12] was “inactive” each time. For the same molecule, the Potency entry in assay [13], in assay [14], in [15], in assay [16], in assay [17] and in [18] was “inactive” each time. Besides, the Potency entry in [19] and in [20] was “inactive” throughout.

`O=C(NCNC(=O)NC1C(=O)NC(=O)N1CO)NC1C(=O)NC(=O)N1CO` (centres undefined): the Potency result in assay [1], in assay [2], in assay [3], in assay [4], in assay [5] and in assay [6] was “inactive” throughout. For the same molecule, the Potency entry in [7], in assay [8], in assay [9], in [10], in [11] and in assay [12] was “inactive” each time. Further, the Potency result in assay [13], in assay [14], in assay [15], in [16], in assay [17] and in assay [18] was “inactive” throughout. Also, the Potency entry in [19] and in [20] was “inactive” in each case.

Turning to `C=Cc1cccc(CCl)c1`, the Potency result in assay [1], in assay [2], in assay [3], in assay [4], in assay [5] and in [6] was “inactive” in each case. In addition, the Potency entry in assay [7], in assay [8], in assay [9], in assay [10], in [11] and in assay [12] was “inactive” in each case. Besides, the Potency result in assay [13], in assay [14], in [15], in assay [16], in [17] and in [18] was “inactive” throughout. Further, in assay [20], the Potency entry was “inactive”.

`CCN`: the Potency entry in [1], in assay [2], in [3], in assay [4], in assay [5] and in assay [6] was “inactive” in each case. Moreover, the Potency result in assay [7], in assay [8], in assay [9], in [10], in [11] and in assay [12] was “inactive” each time. Besides, the Potency result in [13], in assay [14], in assay [15], in [16], in assay [17] and in [18] was “inactive” in each case. Besides, the Potency result in assay [19] and in [20] was “inactive” each time.

For `CC(C)c1ccc(CO)cc1`, the Potency entry in assay [1], in assay [2], in assay [3], in [4], in [5] and in assay [6] was “inactive” throughout. Besides, the Potency result in [7], in assay [8], in assay [9], in assay [10], in assay [11] and in assay [12] was “inactive” each time. Moreover, the Potency entry in assay [13], in assay [14], in [15], in [16], in [17] and in assay [18] was “inactive” each time. For the same molecule, the Potency result in assay [19] and in [20] was “inactive” throughout.

Consider `N#CC(Cl)Cl`, for which the Potency entry in [1], in assay [3], in [4], in assay [5], in assay [6] and in [7] was “inactive” each time. Also, the Potency entry in [8], in assay [9], in [10], in assay [11], in assay [12] and in assay [13] was “inactive” in each case. In addition, the Potency result in [14], in [15], in assay [16], in assay [17], in assay [18] and in assay [19] was “inactive” each time. Besides, in assay [20], the Potency result is “inactive”. Further, the Potency in assay [2] is 59.5 µM (active).

These data come from PubChem BioAssay (Tox21).
